From PubChem BioAssay AID651813 (National Center for Advancing Translational Sciences (NCATS), 2012)
Several values for one entry are separate records, joined by “and”; a condition that tells them apart may be missing. Equal values may be shown once. Among all 2,100 compounds or so, about 1,100 (52%) were called active. Another 27% or so got no clear call; they are omitted. The set was probably picked from earlier hits. Some of the results follow. A number with no mark means an inactive call. The call rests on the fitted dose curve; in most records, active means well fitted inhibition curve with a large enough effect; inconclusive means small, poorly fitted or top-dose-only effect; inactive means no such curve, though single readings can be large or run the other way.

The compounds below were run against DNA dC->dU-editing enzyme APOBEC-3G (Homo sapiens) (UniProt Q9HC16) (assay: qHTS for inhibitors of Vif-A3G interactions: Cherry picks counterscreen). Settings: HeLa A3G-eYFP + Vif (tagged APOBEC3G with the HIV-1 protein that degrades it), eYFP fluorescence, 24 h.
Excerpt: The recent discovery and characterization of host restriction factors, which provide a potent defense to invading retroviruses, has provided new targets for antiviral drug development. APOBEC3G (A3G) and APOBEC3F (A3F) are potent cytidine deaminases that block HIV-1 replication; HIV-1 expresses the Vif protein, which counteracts A3G and A3F by binding to them and inducing their proteasomal degradation. The Vif-A3G and Vif-A3F interactions provide two potential targets for development of small molecules which can interfere with the ability of Vif to degrade A3G or A3F. […] To identify inhibitors that can interfere with Vif mediated degradation of A3G and A3F, we have developed Hela cell lines that stably express A3G or A3F tagged with eYFP at the C-terminal end (A3G-eYFP or A3F-eYFP, respectively) and Vif. In the absence of an inhibitor, Vif induces degradation of A3G-eYFP and A3F-eYFP, and the cells are not fluorescent. In the presence of an inhibitor, it is expected that Vif will be unable to degrade A3G-eYFP and/or A3F-eYFP, resulting in an increase in yellow fluorescence. In this counterscreen assay, Vif A3G was screened against the cherry picks ordered from the MLSMR. NIH Chemical Genomics Center [NCGC] NIH Molecular Libraries Probe Centers Network [MLPCN] MLPCN Grant: MH093245 Assay Submitter (PI): Vinay Pathak, National Cancer Institute
A3G-Vif cells were harvested from T225 flask and resuspended in phenol free OPTI-MEM medium with 5% FBS. Then 5 uL of 140,000 cells/mL resuspended cells was dispensed into each well of low base Aurora COC 1,536-well plates (black walled, clear bottom) using a Multidrop Combi dispenser. After overnight culture at 37 deg C with 5% CO2, a total of 23 nL of compounds at 5 selected concentrations from the NPC or positive control (2 mM stock of MG132) in DMSO was transferred to each well of the assay plate using a pintool (Kalypsys, San Diego, CA), and the plates were further incubated at 37 deg C with 5% CO2 for 24 hours. After that, the plates were measured on Acumen Explorer (TTP Lab Tech). The fluorescence was detected by 488 nm/Ex and […].
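Further: hits raise yellow fluorescence by blocking Vif-driven A3G-eYFP degradation; nearly all actives have a fitted effect of over 70% in size.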
Potency means the concentration at half of the fitted maximal effect.
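Wherever max response is given: max response given as percent of control signal.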

Sequence of DNA dC->dU-editing enzyme APOBEC-3G (Homo sapiens) (Q9HC16 whole entry, looked up): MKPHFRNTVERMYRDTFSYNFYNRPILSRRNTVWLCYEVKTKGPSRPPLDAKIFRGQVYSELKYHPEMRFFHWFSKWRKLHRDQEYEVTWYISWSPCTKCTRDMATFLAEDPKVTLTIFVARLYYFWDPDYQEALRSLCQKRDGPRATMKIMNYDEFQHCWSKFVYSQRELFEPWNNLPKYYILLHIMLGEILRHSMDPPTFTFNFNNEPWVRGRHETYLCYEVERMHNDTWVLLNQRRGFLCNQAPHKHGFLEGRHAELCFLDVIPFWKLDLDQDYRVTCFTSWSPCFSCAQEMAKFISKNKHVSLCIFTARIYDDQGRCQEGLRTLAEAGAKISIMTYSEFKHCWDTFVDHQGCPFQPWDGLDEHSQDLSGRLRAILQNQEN

| Structure (SMILES) | Potency | max response [%] |
| --- | --- | --- |
| COC(=O)COc1cccc2c(=O)n(CC(=O)NCc3ccccc3)ccc12 | 6.27 µM (active) |  |
| CCOC(=O)N1CCN(/C=C(\C#N)c2nc3ccccc3s2)CC1 | 23.1 µM (active) |  |
| Cc1cc(C)cc(NC(=S)NC(=O)C2CC2)c1 |  | -14.6 |
| Cn1c(=O)[nH]c(=O)c2c1nc(Br)n2Cc1cccc(Br)c1 | 7.04 µM (active) |  |
| N#CC1=C(N)Oc2cc(N)ccc2C1C1CC=CCC1 (stereo unspecified) | 5.59 µM (active) |  |
| O=c1[nH]c(CN2CCN(c3ccccc3)CC2)nc2scc(-c3ccccc3)c12 | 9.2 µM (active) |  |
| CC(=O)c1ccc(-c2ccc(C(=O)Nc3nc(-c4ccccn4)cs3)o2)cc1 | 12.5 µM (active) |  |
| O=c1oc2cc(O)ccc2cc1-c1nc(-c2ccc(Cl)c(Cl)c2)cs1 | 1.16 µM (active) |  |
| CN(C)c1ccc(/C=C/c2ccnc3cc(Cl)ccc23)cc1 | 8.2 µM (active) |  |
| COc1ccccc1/C=N/NC(=S)Nc1cccnc1 |  | -12.2 |
| Cc1cc(N2CCCC2)ccc1/C=C1/C(=O)N(C)C(=S)N1C |  | 40 |
| COc1cnc(-c2ccccn2)nc1Oc1ccc(F)cc1F |  | -4.73 |
| O=c1[nH]c2cc(Br)cnc2nc1/C=C(\O)c1ccc(F)cc1 | 18.4 µM (active) |  |
| CCOC(=O)Nc1ccc2nc(-c3cscn3)[nH]c2c1 | 8.86 µM (active) |  |
| O=C(N/N=C/c1cccc2ccccc12)c1n[nH]c2c1CCCC2 | 3.53 µM (active) |  |
| O=C1NC(c2ccc(Br)cc2)Nc2ccccc21 (stereo unspecified) | 17.7 µM (active) |  |
| C(=C\c1c[nH]c2ccccc12)/c1ccc2ccccc2n1 | 16.4 µM (active) |  |
| COc1ccc(C)c(Cn2c(-c3nonc3N)nc3ccccc32)c1 | 3.14 µM (active) |  |
| O=C(Nc1nc(NC(=O)c2ccco2)n(-c2ccccc2)n1)c1ccccc1 |  | -0.0667 |
| COC(=O)c1cccc(NS(=O)(=O)c2ccc(OC)cc2)c1C | 7.04 µM (active) |  |
| CCOc1ccc(C(=O)COC(=O)Cc2n[nH]c(=O)c3ccccc23)cc1 | 15.8 µM (active) |  |
| COc1cc(C(=O)NCCOc2cc(C)cc(C)c2)cc(OC)c1OC | 3.14 µM (active) |  |
| COC(=O)C1C2CC3c4[nH]c5cc(OC)ccc5c4CCN3CC2CC(OC(=O)CC(C)=O)C1OC (stereo unspecified) | 20.6 µM (active) |  |

| Structure (SMILES) | Potency | max response [%] |
| --- | --- | --- |
| COc1cc(NC(=O)c2ccco2)c(C(=O)OCC(=O)c2c[nH]c3ccccc23)cc1OC |  | -2.18 |
| Cc1cccc(C)c1OCCNC(=O)C(=O)NCc1ccco1 | 2.8 µM (active) |  |
| CC1(C)Cc2ccccc2C2CC(O)C(=O)N21 (stereo unspecified) | 20.6 µM (active) |  |
| O=C(NC(=S)Nc1c(Cl)cc(Cl)cc1Cl)c1ccccc1 |  | 6.93 |
| NC(=O)c1ccc(Cn2c(C(=O)c3cc(Cl)c(N)c(Cl)c3)c3ccccc3[n+]2[O-])cc1 | 11.2 µM (active) |  |
| COCCN1C(=O)/C(=C/c2ccc(N3CCCC3)cc2)SC1=S | 7.31 µM (active) |  |
| COc1ccc(NC(=O)C2Cc3c(-c4cccc(C(C)=O)c4)ccnc3O2)cn1 (stereo unspecified) | 1.4 µM (active) |  |
| CC(C)CN(CC(C)C)S(=O)(=O)c1ccc(C(=O)Nc2sc3c(c2C(N)=O)CCN(C(C)C)C3)cc1 | 18.4 µM (active) |  |
| CCOC(=O)c1csc(NC(=O)c2cc(-c3ccccn3)nc3ccccc23)n1 |  | -7.52 |
| Cc1cc(N(C)C)c(C)cc1/C=C/c1ccnc2ccccc12 | 10.3 µM (active) |  |
| COc1ccc(OC)c(/C=C/c2nc3ccccc3[nH]c2=O)c1 | 7.31 µM (active) |  |
| Cc1nc2ccc(NC(=O)c3cc(S(=O)(=O)N(C)c4ccccc4)ccc3Cl)cc2s1 | 16.4 µM (active) |  |
| CCn1c(=O)c2cc(C(=O)NCCCOC)sc2c2ccccc21 | 7.04 µM (active) |  |
| COc1cc(/C=C2/SC(=Nc3ccc(O)cc3)NC2=O)ccc1O | 14.6 µM (active) |  |
| Cc1nc2cc(NC(=O)CSc3nc4c(C)cccc4cc3C#N)ccc2s1 | 20.6 µM (active) |  |
| CCCN1C(=O)S/C(=C/c2ccc(N3CCOCC3)o2)C1=O |  | 50.5 |
| COc1ccc(-n2nnnc2-c2ccccc2)cc1 | 3.14 µM (active) |  |
| O=C1c2ccccc2C(=O)c2c(/C=C/N3CCCCC3)ccnc21 | 23.1 µM (active) |  |
| CSc1nsc(/C=C/Nc2ccc(C)cc2)c1C#N | 15.8 µM (active) |  |
| CCCCOc1ccc(-c2cc(C(F)(F)F)c(C#N)c(SCC(=O)O)n2)cc1 | 23.1 µM (active) |  |
| Cc1ccc(/C(C#N)=C\c2ccc(N3CCOCC3)o2)cc1 | 17.7 µM (active) |  |
| N#C/C(=C/c1ccc(N2CCOCC2)o1)c1ccc(Cl)cc1 | 2.31 µM (active) |  |
| CC(=O)c1cc2c(cc1NS(=O)(=O)c1ccc(C)cc1)OCCO2 | 12.5 µM (active) |  |

| Structure (SMILES) | Potency | max response [%] |
| --- | --- | --- |
| O=C(Cc1ccccc1)NCc1ccc(-n2cccc2)cc1 | 1.4 µM (active) |  |
| Fc1ccc(-c2cnn3c(-c4cccs4)ccnc23)cc1 | 5.59 µM (active) |  |
| CCCCCCn1c(=O)[nH]c2nc3cc(N)ccc3nc2c1=O |  | 36.1 |
| Cc1ccc(NC(=S)N/N=C2\CCCCC2C)cc1 (stereo unspecified) |  | -4.1 |
| Cc1nc(NC(=O)/C=C/c2ccco2)sc1C | 6.27 µM (active) |  |
| CO/N=C\CC(=O)Nc1ccc(Cl)c(Cl)c1 | 9.94 µM (active) |  |
| COCCOC(=O)c1[nH]c2c(c1C)C(=O)CC(c1ccccc1)C2 (stereo unspecified) | 0.994 µM (active) |  |
| N=c1n(CC(=O)c2ccc([N+](=O)[O-])cc2)c2ccccc2n1Cc1ccccc1 | 20.6 µM (active) |  |
| Cc1ccc(N=C2NC(=O)/C(=C/c3cccn3C)S2)cc1 | 14 µM (active) |  |
| COc1ccc(N=Cc2c(O)c3ccccc3n2C(C)=O)cc1 | 14.6 µM (active) |  |
| CN[C@H]1CCc2cc(OC)c(OC)c(OC)c2-c2ccc(N(C)CC(OC)OC)c(=O)cc21 | 6.27 µM (active) |  |
| COC(=O)C1=C(C)NC2=C(C(=O)CC(c3cccs3)C2)C1c1ccsc1 (stereo unspecified) | 12.5 µM (active) |  |
| COc1cc(C(=O)Nc2ccc3c(c2)ncn3C)cc(OC)c1OC | 7.04 µM (active) |  |
| O=C(C(=Cc1ccccc1)CN1CCCCC1)c1ccccc1 | 3.14 µM (active) |  |
| Cc1ccc(/C=N/NC(=O)c2ccc3ccccc3c2)s1 | 1.58 µM (active) |  |
| N#CCSc1ccccc1NC(=O)CN1C(=O)C2CC=CCC2C1=O (stereo unspecified) | 11.2 µM (active) |  |
| Cc1ccc(-c2cc(C(=O)N/N=C/c3c[nH]c4ccccc34)[nH]n2)cc1 | 4.98 µM (active) |  |
| Cc1ccnc(NC(=S)NC(=O)/C=C/c2ccco2)c1 | 6.27 µM (active) |  |
| CCN(CC)c1ccc2cc(-c3nc(-c4cc(OC)c(OC)c(OC)c4)no3)c(=O)oc2c1 | 0.517 µM (active) |  |
| COc1ccc(N=Cc2oc3ccc4ccccc4c3c2O)cc1 | 18.4 µM (active) |  |
| COc1cc(-c2nc3ccc(C)cn3c2NCc2ccccc2)ccc1SC1CCCCC1 |  | 34.4 |
| C1=Cc2ccccc2/C1=C\c1cc2c3c(c1)CCCN3CCC2 | 13 µM (active) |  |
| CC(=O)Nc1ccc2c(c1)Cc1ccc(Cl)cc1-2 |  | -8.49 |

| Structure (SMILES) | Potency | max response [%] |
| --- | --- | --- |
| CCN(CC)c1ccc(NC(=O)c2cccc(F)c2)c(C)c1 | 4.98 µM (active) |  |
| COc1cc(OC)cc(C(=O)Nc2ccc(N3CCN(C(=O)c4cccs4)CC3)cc2)c1 | 6.27 µM (active) |  |
| COc1ccc(C(=O)C(C)[n+]2ccc(C)c3ccccc32)cc1[N+](=O)[O-] (stereo unspecified) |  | 3.16 |
| S=C(NCc1ccco1)Nc1ccc(Cl)cn1 |  | -10.1 |
| Cc1ccc(NC2=C(Cl)C(=O)N(C3CCCCC3)C2=O)cc1 |  | 6.01 |
| OCC[n+]1ccc(/C=C/c2c[nH]c3ccccc23)cc1 | 18.4 µM (active) |  |
| CCOc1ccc(-c2cc(C(=O)NCCc3ccc(OC)c(OC)c3)c3c(-c4ccc(F)cc4)[nH]nc3n2)cc1 |  | -21 |
| O=C(N/N=C/c1ccc2c(c1)OCO2)c1cc(-c2ccncc2)nc2ccccc12 | 5.59 µM (active) |  |
| O=[N+]([O-])c1cc(Cl)c2cccnc2c1O |  | 30.7 |
| COc1ccc(/C=N/NC(=O)c2cccnc2)cc1CSc1ccccn1 | 5.59 µM (active) |  |
| Cn1c(=O)c2cc(NC(=O)NCc3ccc(F)cc3)ccc2n1C/C=C/c1ccccc1 | 5.59 µM (active) |  |
| CC(=O)c1cc(NC(=O)c2ccc(C)cc2)c(=O)oc1/C=C/N(C)C | 14.6 µM (active) |  |
| Cc1ccc2nc(/C(C#N)=C/c3ccc(O)c(O)c3)[nH]c2c1 |  | 43.5 |
| CN(C)c1ccc(/C=C/c2ccnc3ccc(N)cc23)cc1 | 18.4 µM (active) |  |
| CC1CC(=O)C2=C(C1)OC(N)=C(C#N)C2c1coc2ccccc2c1=O (stereo unspecified) |  | -19.2 |
| N#Cc1c(Nc2ccccc2)[n+]([O-])c2ccc(Cl)cc2[n+]1[O-] |  | 26.1 |
| COc1ccccc1C1=NOC(COc2ccc3c(C)cc(=O)oc3c2)C1 (stereo unspecified) | 0.559 µM (active) |  |
| C/C(=N\Nc1nc(C)cc(-c2ccccc2)n1)c1ccc(F)cc1 |  | -5.07 |
| O=C(Nc1nc2ccccc2s1)c1ccc([N+](=O)[O-])o1 |  | -24.2 |
| COc1ccc(NC(=O)c2c(Cl)n(C)c3ccccc23)cc1 | 14 µM (active) |  |
| Cn1cc(C2=C(c3ccc(Cl)cc3Cl)C(=O)NC2=O)c2ccccc21 | 2.06 µM (active) and 8.2 µM (active) |  |
| CC(=O)n1c2ccccc2c2nc3ccccc3nc21 | 2.59 µM (active) |  |
